Assay results: PubChem BioAssay (EPA / NIEHS)
The source made the active and inactive calls. How the source made its calls: active means hit-call score of the fitted dose curve at least 0.9, where 1 is the maximum; inactive means score below 0.9.

Assays:
Conditions in all cases: mRNA level, 48 h; actives raise or lower the signal
[1] = read-out: Cyclin D2 (CCND2), CCND2 (gene 894); assay: LTEA_HepaRG_CCND2: Life Technologies and Expression Analysis (LTEA) Assay for Cyclin D2 (CCND2) using HepaRG (AID 2283449);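 further: CCND2 transcript measured by TaqMan qRT-PCR and normalised to three housekeeping genes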
Method in brief: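 Chemicals in 0.5% DMSO, eight half-log concentrations from 100 uM top, were applied in duplicate for 48 h to human HepaRG cells in serum-free induction medium. CCND2 mRNA by TaqMan qRT-PCR, normalised to ACTB/GAPDH/POLR2A; bidirectional fit versus DMSO.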

[2] = read-out: Cyclin Dependent Kinase Inhibitor 1A (CDKN1A), CDKN1A (gene 1026); assay: LTEA_HepaRG_CDKN1A: Life Technologies and Expression Analysis (LTEA) Assay for Cyclin Dependent Kinase Inhibitor 1A (CDKN1A) using HepaRG (AID 2283450)
Method in brief: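 Gain or loss of CDKN1A transcript is scored by bidirectional fitting against 0.5% DMSO vehicle. Human HepaRG cultures receive chemicals for 48 h across an 8-point series peaking at 100 uM; expression comes from qRT-PCR.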

[3] = read-out: Cyclin D1 (CCND1), CCND1 (gene 595); assay: LTEA_HepaRG_CCND1: Life Technologies and Expression Analysis (LTEA) Assay for Cyclin D1 (CCND1) using HepaRG (AID 2283451)
Method in brief: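 Expression change is measured by qRT-PCR in HepaRG cells after 48 h treatment across eight concentrations topping at 100 uM, with duplicate wells and DMSO (0.5%) serving as baseline for bidirectional fitting.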

[4] = read-out: catalase (CAT), CAT (gene 847); assay: LTEA_HepaRG_CAT: Life Technologies and Expression Analysis (LTEA) Assay for catalase (CAT) using HepaRG (AID 2283452)
Method in brief: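 HepaRG cells in serum-free induction medium, 0.5% DMSO vehicle, exposed 48 h in duplicate over 8 half-log concentrations from 100 uM. CAT mRNA measured by qRT-PCR, normalized to ACTB, GAPDH, POLR2A; bidirectional fit versus DMSO.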

[5] = read-out: flavin-containing dimethylaniline monooxygenases 3 (FMO3), FMO3 (gene 2328); assay: LTEA_HepaRG_FMO3: Life Technologies and Expression Analysis (LTEA) Assay for flavin-containing dimethylaniline monooxygenases 3 (FMO3) using HepaRG (AID 2283453)
Method in brief: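 HepaRG, 48 h exposure, 8-pt half-log series from 100 uM, 0.5% DMSO vehicle, duplicates; FMO3 transcript by Fluidigm TaqMan qRT-PCR, housekeeping-normalized; gain/loss fit vs DMSO.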

[6] = read-out: Cytochrome P450 (CYP1A1), CYP1A1 (gene 1543); assay: LTEA_HepaRG_CYP1A1: Life Technologies and Expression Analysis (LTEA) Assay for Cytochrome P450 (CYP1A1) using HepaRG (AID 2283454)
Method in brief: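 Using HepaRG cultures with 0.5% DMSO as vehicle, eight-concentration exposures (max 100 uM) lasted 48 h. Transcript levels were measured by TaqMan qRT-PCR and normalized to ACTB, GAPDH and POLR2A.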

[7] = read-out: CFLAR gene, CFLAR (gene 8837); assay: LTEA_HepaRG_CFLAR: Life Technologies and Expression Analysis (LTEA) Assay for CFLAR gene using HepaRG (AID 2283455)
Method in brief: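 Differentiated HepaRG cells in serum-free induction medium were exposed 48 h in duplicate to eight half-log concentrations up to 100 uM in 0.5% DMSO; mRNA measured by TaqMan qRT-PCR, normalized to ACTB, GAPDH, POLR2A; bidirectional fitting versus DMSO.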

[8] = read-out: growth arrest and DNA damage 45 (GADD45A), GADD45A (gene 1647); assay: LTEA_HepaRG_GADD45A: Life Technologies and Expression Analysis (LTEA) Assay for growth arrest and DNA damage 45 (GADD45A) using HepaRG (AID 2283458)
Method in brief: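 Human HepaRG liver cells are treated in duplicate for 48 h with chemicals in 0.5% DMSO, highest concentration 100 uM. Expression is read by qRT-PCR and analyzed in both directions against vehicle.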

[9] = read-out: Forkhead box O3 (FOXO3), FOXO3 (gene 2309); assay: LTEA_HepaRG_FOXO3: Life Technologies and Expression Analysis (LTEA) Assay for Forkhead box O3 (FOXO3) using HepaRG (AID 2283459)
Method in brief: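 Differentiated human HepaRG cells, 48 h post-plating, exposed in duplicate for 48 h in serum-free induction medium; 8-point half-log series from 100 uM in 0.5% DMSO. FOXO3 mRNA by TaqMan qRT-PCR, normalized to ACTB/GAPDH/POLR2A; bidirectional fit versus DMSO.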

[10] = read-out: ABC Transporter (ABCB1), ABCB1 (gene 5243); assay: LTEA_HepaRG_ABCB1: Life Technologies and Expression Analysis (LTEA) Assay for ABC Transporter (ABCB1) using HepaRG (AID 2283460)
Method in brief: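 HepaRG cells exposed in duplicate for 48 h in serum-free induction medium to eight half-log concentrations up to 100 uM in 0.5% DMSO. ABCB1 mRNA quantified by qRT-PCR, normalised to ACTB, GAPDH and POLR2A; fitted bidirectionally versus DMSO.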

[11] = read-out: growth arrest and DNA damage 45 (GADD45B), GADD45B (gene 4616); assay: LTEA_HepaRG_GADD45B: Life Technologies and Expression Analysis (LTEA) Assay for growth arrest and DNA damage 45 (GADD45B) using HepaRG (AID 2283461)
Method in brief: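 Human HepaRG monolayers receive chemicals for 48 h at eight half-log concentrations, highest 100 uM, in 0.5% DMSO. Expression is measured by TaqMan qRT-PCR and normalized to ACTB, GAPDH and POLR2A.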

[12] = read-out: ABC Transporter (ABCC3), ABCC3 (gene 8714); assay: LTEA_HepaRG_ABCC3: Life Technologies and Expression Analysis (LTEA) Assay for ABC Transporter (ABCC3) using HepaRG (AID 2283462)
Method in brief: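 Transcriptional change of ABCC3 in HepaRG after 48 h treatment, determined by qRT-PCR normalized to endogenous controls. Concentrations spanned eight half-log steps to 100 uM in 0.5% DMSO.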

[13] = read-out: ABC Transporter (ABCB11), ABCB11 (gene 8647); assay: LTEA_HepaRG_ABCB11: Life Technologies and Expression Analysis (LTEA) Assay for ABC Transporter (ABCB11) using HepaRG (AID 2283463)
Method in brief: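 Differentiated human HepaRG cells in serum-free induction medium, dosed in duplicate for 48 h. Eight-point half-log series from 100 uM in 0.5% DMSO; ABCB11 mRNA by qRT-PCR, normalized to ACTB, GAPDH, POLR2A, fitted bidirectionally versus DMSO.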

[14] = read-out: Broad substrate specificity ATP-binding cassette transporter ABCG2 (Homo sapiens) (UniProt Q9UNQ0); assay: LTEA_HepaRG_ABCG2: Life Technologies and Expression Analysis (LTEA) Assay for ABC Transporter (ABCG2) using HepaRG (AID 2283465)
Method in brief: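 Differentiated HepaRG cells were exposed for 48 h in serum-free induction medium to 8 half-log concentrations, top 100 uM, in 0.5% DMSO. ABCG2 mRNA was measured by qRT-PCR, normalized to ACTB, GAPDH and POLR2A, with bidirectional fitting versus DMSO.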

[15] = read-out: ATP-citrate lyase (ACLY), ACLY (gene 47); assay: LTEA_HepaRG_ACLY: Life Technologies and Expression Analysis (LTEA) Assay for ATP-citrate lyase (ACLY) using HepaRG (AID 2283466)
Method in brief: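 Differentiated HepaRG cells exposed 48 h in serum-free induction medium to eight half-log concentrations up to 100 uM in 0.5% DMSO, duplicates. Transcript measured by Fluidigm TaqMan qRT-PCR, normalized to ACTB, GAPDH, POLR2A; bidirectional fit versus DMSO.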

[16] = read-out: Alkaline Phosphatase, Placental (ALPP) gene, ALPP (gene 250); assay: LTEA_HepaRG_ALPP: Life Technologies and Expression Analysis (LTEA) Assay for Alkaline Phosphatase, Placental (ALPP) gene using HepaRG (AID 2283468)
Method in brief: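 Using human liver HepaRG cells, chemicals are tested in duplicate over 48 h at half-log concentrations topping at 100 uM; phenobarbital 1 mM serves as induction control. ALPP mRNA change by qRT-PCR, bidirectional fit against vehicle.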

[17] = read-out: Peroxisomal acyl-coenzyme A oxidase 1 (ACOX1) gene, ACOX1 (gene 51); assay: LTEA_HepaRG_ACOX1: Life Technologies and Expression Analysis (LTEA) Assay for Peroxisomal acyl-coenzyme A oxidase 1 (ACOX1) gene using HepaRG (AID 2283467)
Method in brief: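 HepaRG cells, plated 48 h then switched to serum-free induction medium, were exposed in duplicate for 48 h to 8-point half-log concentrations up to 100 uM in 0.5% DMSO. ACOX1 mRNA was measured by qRT-PCR, normalized to ACTB/GAPDH/POLR2A, and fitted bidirectionally versus DMSO.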

[18] = read-out: Forkhead box O1 (FOXO1), FOXO1 (gene 2308); assay: LTEA_HepaRG_FOXO1: Life Technologies and Expression Analysis (LTEA) Assay for Forkhead box O1 (FOXO1) using HepaRG (AID 2283456)
Method in brief: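 Differentiated HepaRG cells, in serum-free induction medium with 0.5% DMSO, exposed 48 h in duplicate to 8-point half-log series from 100 uM. FOXO1 mRNA measured by TaqMan qRT-PCR, normalized to ACTB, GAPDH, POLR2A; bidirectional fit versus DMSO.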

Measured: AC50

Chain of Broad substrate specificity ATP-binding cassette transporter ABCG2 (Homo sapiens) (Q9UNQ0 whole entry, looked up): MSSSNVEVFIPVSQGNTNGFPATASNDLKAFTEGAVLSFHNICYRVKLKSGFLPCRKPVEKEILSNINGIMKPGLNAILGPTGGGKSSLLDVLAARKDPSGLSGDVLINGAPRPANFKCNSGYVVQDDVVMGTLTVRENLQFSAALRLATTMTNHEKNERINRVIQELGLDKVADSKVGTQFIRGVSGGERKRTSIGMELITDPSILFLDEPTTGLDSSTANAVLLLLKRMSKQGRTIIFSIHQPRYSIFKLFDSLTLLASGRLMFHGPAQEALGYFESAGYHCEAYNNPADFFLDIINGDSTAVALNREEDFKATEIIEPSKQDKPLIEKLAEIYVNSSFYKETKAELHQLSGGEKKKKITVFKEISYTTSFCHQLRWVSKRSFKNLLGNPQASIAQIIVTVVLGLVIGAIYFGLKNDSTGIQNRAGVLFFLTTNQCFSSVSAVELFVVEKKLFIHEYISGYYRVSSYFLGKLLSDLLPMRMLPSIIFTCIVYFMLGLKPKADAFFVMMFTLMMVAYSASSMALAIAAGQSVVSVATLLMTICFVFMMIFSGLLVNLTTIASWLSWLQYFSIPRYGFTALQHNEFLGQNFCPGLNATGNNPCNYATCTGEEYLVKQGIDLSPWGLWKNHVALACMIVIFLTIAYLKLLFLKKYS

CN(C)C(=O)Cl
active: [6] 50 µM
not listed: [17] | [18]
inactive: all other assays above

c1nc[nH]n1
active: [1] 0.0353 µM | [6] 0.146 µM | [16] 0.109 µM
not listed: [17] | [18]
inactive: all other assays above

O=P(Oc1ccccc1)(Oc1ccccc1)Oc1ccccc1
active: [2] 77.7 µM | [6] 26 µM | [10] 5.73 µM | [14] 8.36 µM | [15] 71.6 µM
not listed: [9] | [16] | [17] | [18]
inactive: all other assays above

Nc1cc2c3c(c1)C(c1ccccc1)=N[C@@H](NC(=O)c1cccnc1)C(=O)N3CC2
active: [6] 31.8 µM | [10] 18.5 µM
not listed: [9] | [17] | [18]
inactive: all other assays above

CC(Cc1ccc(OCC(=O)O)cc1)NCC(O)c1csc(C(F)(F)F)n1 (stereo not drawn)
active: [6] 0.0496 µM | [16] 0.0552 µM
not listed: [9] | [17] | [18]
inactive: all other assays above

ClC(Cl)c1ccccc1
active: [6] 50 µM
not listed: [9] | [17] | [18]
inactive: all other assays above

CCCCc1ccccc1
active: [6] 75.6 µM
not listed: [9] | [17] | [18]
inactive: all other assays above

O=[N+]([O-])c1ccc(Cl)c(Cl)c1
active: [6] 5.16 µM
not listed: [9] | [18]
inactive: all other assays above

O=C(O)C1C(C(=O)O)C2(Cl)C(Cl)=C(Cl)C1(Cl)C2(Cl)Cl (stereo not drawn)
not listed: [9] | [17] | [18]
inactive: all other assays above

Cc1cccc(N)c1
active: [6] 50.2 µM
not listed: [9] | [17] | [18]
inactive: all other assays above

Cc1ccc([N+](=O)[O-])cc1C
active: [6] 68.1 µM
not listed: [9] | [17]
inactive: all other assays above
